According to the supplement of paper PMC6555819:

Experiments:
Assay in all cases: PBM binding z-score (relative to random genomic background probes); higher = stronger binding; sequences stand for … in GC…GCGATTGACAGCGTAGAATGAAGG
[1] = test system: FXR:RXRa (NR concentration 270 nM, RXRa partner concentration 90 nM)
Procedure, shortened: (§1)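 Custom Agilent 4×180K protein-binding microarrays carried double-stranded probes, each with a 34-nt variable region. These regions held direct-repeat seeds, single-nucleotide variants, half-site ablations and random human genomic background sequences. Ligand-free nuclear receptor dimers were incubated on the arrays for 1 h, antibodies against each partner (one per run) detected binding, and scanned fluorescence was regression-normalized. Binding z-scores take the random background probes as reference.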

[2] = test system: LXRa:RXRa (NR concentration 270 nM, RXRa partner concentration 90 nM)
Procedure, shortened: as §1

[3] = test system: LXRa homodimer (NR concentration 270 nM)
Procedure, shortened: as §1

[4] = test system: LXRb:RXRa (NR concentration 270 nM, RXRa partner concentration 90 nM)
Procedure, shortened: as §1

[5] = test system: LXRb homodimer (NR concentration 270 nM)
Procedure, shortened: as §1

[6] = test system: PPARa:RXRa (NR concentration 270 nM, RXRa partner concentration 90 nM)
Procedure, shortened: as §1

[7] = test system: PPARg:RXRa (NR concentration 180 nM, RXRa partner concentration 90 nM)
Procedure, shortened: as §1

[8] = test system: PPARg:RXRa 270nM:90nM, anti-RXR (NR concentration 270 nM, RXRa partner concentration 90 nM)
Procedure, shortened: as §1

[9] = test system: PPARg:RXRa 30nM:10nM, anti-RXR (NR concentration 30 nM, RXRa partner concentration 10 nM)
Procedure, shortened: as §1

[10] = test system: PPARg:RXRa 90nM:30nM, anti-RXR (NR concentration 90 nM, RXRa partner concentration 30 nM)
Procedure, shortened: as §1

[11] = test system: PPARg:RXRa DBDmut IVT, anti-RXR (DBD mutation: RXRa K156A/R161A, NR concentration 270 nM, RXRa partner concentration 90 nM)
Procedure, shortened: as §1

[12] = test system: PPARg:RXRa IVT, anti-PPARg (NR concentration 270 nM, RXRa partner concentration 90 nM)
Procedure, shortened: as §1

[13] = test system: PPARg DBDmut:RXRa IVT, anti-PPARg (DBD mutation: PPARg1 K132A/R137A, NR concentration 270 nM, RXRa partner concentration 90 nM)
Procedure, shortened: as §1

[14] = test system: PPARg DBDmut IVT, anti-PPARg (DBD mutation: PPARg1 K132A/R137A, NR concentration 270 nM)
Procedure, shortened: as §1

[15] = test system: PPARg homodimer (NR concentration 180 nM)
Procedure, shortened: as §1

[16] = test system: PXR:RXRa (NR concentration 270 nM, RXRa partner concentration 90 nM)
Procedure, shortened: as §1

[17] = test system: PXR homodimer (NR concentration 270 nM)
Procedure, shortened: as §1

[18] = test system: RARa:RXR (NR concentration 270 nM, RXRa partner concentration 90 nM)
Procedure, shortened: as §1

[19] = test system: RARa homodimer (NR concentration 270 nM)
Procedure, shortened: as §1

[20] = test system: RARb:RXRa (NR concentration 270 nM, RXRa partner concentration 90 nM)
Procedure, shortened: as §1

| Sequence | PBM binding z-score [1] | PBM binding z-score [2] | PBM binding z-score [3] | PBM binding z-score [4] | PBM binding z-score [5] | PBM binding z-score [6] | PBM binding z-score [7] | PBM binding z-score [8] | PBM binding z-score [9] | PBM binding z-score [10] | PBM binding z-score [11] | PBM binding z-score [12] | PBM binding z-score [13] | PBM binding z-score [14] | PBM binding z-score [15] | PBM binding z-score [16] | PBM binding z-score [17] | PBM binding z-score [18] | PBM binding z-score [19] | PBM binding z-score [20] |
| --- | --- | --- | --- | --- | --- | --- | --- | --- | --- | --- | --- | --- | --- | --- | --- | --- | --- | --- | --- | --- |
| TTACCAAGGTGAGCTGAGGTCGTTGAACCAACTC | 1.78 | 1.48 | -0.292 | 0.787 | -0.885 | 1.88 | 0.111 | 0.783 | -0.445 | 0.391 | 0.903 | 1.83 | -0.507 | -1.13 | -0.0477 | 5.01 | 0.275 | 2.19 | -0.877 | 1.79 |
| ATATGTAGGTTAGCCGGGGTCATTCAGACTAGGC | 5.13 | 5.67 | 3.14 | 4.72 | 0.687 | 5.6 | 6.59 | 5.96 | 3.47 | 5.29 | 7.11 | 6.89 | 1.14 | 1.79 | 2.77 | 6.72 | 4.32 | 6.2 | 0.664 | 3.31 |
| AGAATGAGGTTATACGTAGATCAGGGATGAAAGT | 2.37 | 1.9 | 0.0703 | 1.68 | -0.152 | 3.09 | 2.07 | 2.01 | 0.736 | 1.73 | 3.98 | 2.18 | 1.78 | 0.781 | 0.69 | 1.28 | 0.675 | 1.93 | 0.93 | 1.44 |
| TCTTCTAGGTCAGTTGGTCAGCTAACGAGCTGCC | 2.21 | 1.87 | 0.567 | 1.71 | 3.5 | 2.99 | 3.77 | 4.43 | 4.38 | 4.54 | 6.39 | 6.42 | 3.22 | 3.33 | 2.21 | 1.3 | 0.447 | 1.58 | 1.05 | 3.79 |
| TCATATAGGTAATACCGGTGAAAGTCGGCATCTA | 0.519 | 0.637 | 0.169 | 0.726 | 0.0983 | 1.44 | 0.698 | 2.2 | 4.02 | 3.31 | 3.57 | 2.28 | 0.77 | 0.786 | 0.599 | 0.488 | 0.00655 | 1.01 | 0.792 | 0.224 |
| ATACCAAGGTGATCGTGGGGTCGTTGATACTAAC | 1.56 | 1.27 | 0.187 | 2.56 | 0.143 | 2.42 | 0.805 | 0.876 | 0.0671 | 0.468 | 0.765 | 1.54 | 0.837 | 0.583 | 1.5 | 3.05 | 1.11 | 2.65 | 0.577 | 1.33 |
| ATAGACAGGTGAGTGAAGGTAACTCAGCTGGACG | 0.729 | 0.567 | -0.416 | -0.043 | 0.00945 | 0.437 | 0.69 | 0.369 | 0.155 | 0.444 | -0.0175 | 0.973 | 0.246 | 0.208 | 0.132 | 0.352 | 0.0205 | 0.959 | -0.0264 | 0.603 |
